Data reported in PubChem BioAssay (NCATS).
Several values for one entry are separate records, joined by “and”; a condition that tells them apart may be missing. Equal values may be shown once. Records with an inconclusive call do not appear. Where a call stands in place of a potency, no number is given. Activity calls are given as the source filed them. Unless noted, calls follow the shape of the full dose curve.

How the values were obtained:
[1] = target: Estrogen receptor (Homo sapiens) (UniProt P03372); assay: qHTS assay for small molecule agonists of estrogen receptor alpha signaling (AID 588514); also: nearly all actives have a fitted effect of over 70% in size
Summary of the method: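 ER-alpha-UAS-bla GripTite HEK 293 cells in medium with 2% charcoal/dextran-treated FBS were treated with compound titrations at 37 C for 18 hrs; beta-lactamase reporter read by CCF4 fluorescence after 2 hrs at RT.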

[2] = target: Glucocorticoid receptor (Homo sapiens) (UniProt P04150); assay: qHTS assay for small molecule agonists of glucocorticoid receptor signaling (AID 588532; active = well fitted curve in the direction sought with a large enough effect in the signal ratio, with a control signal flat; the % refers to the signal ratio); conditions: HeLa MMTV-bla, beta-lactamase ratio, agonist, 18 h; stronger effect = higher value; percent of dexamethasone control, DMSO zero
Summary of the method: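 Titration series, up to 92 uM, applied to GRE-bla HeLa cells for 18 h at 37 C. Detection by CCF4 FRET substrate after 2 h at RT.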

[3] = target: Glucocorticoid receptor (Homo sapiens) (UniProt P04150); assay: qHTS assay for small molecule antagonists of glucocorticoid receptor signaling (AID 588533; active = well fitted inhibition curve with a large enough effect in the signal ratio, with a control signal flat, not every such curve was filed as active; the % refers to the signal ratio;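 also: cells stimulated with 2 nM dexamethasone as agonist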)
Summary of the method: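 Antagonist-mode qHTS: compound titrations added to GRE-bla HeLa cells, then dexamethasone 2 nM final; 18 h, 37 C. CCF4 FRET fluorescence normalized to dexamethasone and DMSO; IC50 from Hill fit.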

[4] = target: Vitamin D3 receptor (Homo sapiens) (UniProt P11473); assay: qHTS assay for small molecule antagonists of vitamin D receptor signaling (AID 588541);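 also: receptor activated by calcitriol during compound treatment; series mostly up to about 77 µM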
Summary of the method: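 VDR-UAS-bla HEK293T cells (2000/well, 2% charcoal-stripped FBS) were treated with titrated compounds plus 1-alpha,25-dihydroxyvitamin D3 (50 nM or 3 nM final) for 16 h at 37 C. CCF4 beta-lactamase fluorescence was read; Hill fits gave IC50.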

[5] = target: Vitamin D3 receptor (Homo sapiens) (UniProt P11473); assay: qHTS assay for small molecule agonists of vitamin D receptor signaling (AID 588543)
Summary of the method: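 β-lactamase reporter, VDR-UAS-bla HEK293T, agonist mode. Cells plated 5 h at 37 °C, compound titration 16 h at 37 °C, CCF4 dye 2 h RT, ratio 460/530 nm. Hill fit → EC50, efficacy vs 50 nM 1α,25-(OH)2D3.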

[6] = qHTS assay for small molecule agonists of retinoid X receptor alpha signaling (AID 588544); conditions: HEK293T RXRa-UAS-bla, beta-lactamase reporter, 18 h; 530 nm emission
[7] = target: Retinoic acid receptor RXR-alpha (Homo sapiens) (UniProt P19793); assay: as above
[8] = target: Thyroid hormone receptor beta (Homo sapiens) (UniProt P10828); assay: qHTS assay for small molecule agonists of thyroid hormone receptor beta signaling (AID 588545)
Summary of the method: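 HEK 293 TR-UAS-bla; agonist mode; 18 hrs, 37 C; CCF4, ex 405/em 460 and 530 nm; norm. T3 10 nM = 100%, DMSO = 0%; Hill fit → EC50, efficacy.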

[9] = qHTS assay for small molecule antagonists of retinoid X receptor alpha signaling (AID 588546; active = well fitted inhibition curve with a large enough effect in the signal ratio, with a control signal flat, not every such curve was filed as active; the % refers to the signal ratio;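 also: cells stimulated with 9-cis-retinoic acid as agonist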); conditions: HEK293T RXRa-UAS-bla, beta-lactamase ratio, antagonist mode; measured here: W530 green channel, cytotoxicity proxy
Summary of the method: (§1)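 Beta-lactamase reporter inhibition, read as CCF4 fluorescence ratio (ex 405, em 460/530 nm) after 2 h at RT. HEK293T UAS-bla cells, 2500/well, were stimulated with 9-cis-RA at 500 or 100 nM final alongside test compound for 18 h at 37 C.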

[10] = target: Retinoic acid receptor RXR-alpha (Homo sapiens) (UniProt P19793); assay: as above; conditions: HEK293T RXRa-UAS-bla, beta-lactamase ratio, antagonist mode
Summary of the method: as §1

[11] = qHTS assay for small molecule activators of the nuclear factor-kappa B (NF-kB) signaling pathway (AID 651749; active = well fitted activation curve with a large enough effect in the signal ratio; the % refers to the signal ratio; also: series mostly up to about 77 µM); conditions: NF-kB-bla ME-180 cells, beta-lactamase FRET ratio, 16 h; activation: stronger effect = higher value
Summary of the method: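 ME-180 cells stably carrying a beta-lactamase reporter under an NF-kB response element were exposed to compound or DMSO vehicle for 16 hr at 37C, 5% CO2. Pathway activation was read by FRET, since reporter expression disrupts FRET.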

[12] = qHTS assay for environmental chemicals that activate the Aryl hydrocarbon Receptor (AhR) signaling pathway (AID 651777; active = well fitted curve in the direction sought with a large enough effect; an effect the other way counts as inactive or inconclusive; also: nearly all actives have a fitted effect of over 15% in size); conditions: 1A2-DRE human hepatoma cells, luciferase, 24 h; activation: stronger effect = higher value
Summary of the method: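 Reporter gene assay: hepatoma cells with DRE/CYP1A2-luciferase, 24 hr compound incubation at 37 C, 5% CO2, luminescence after One-Glo (30 min, RT).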

[13] = target: Peroxisome proliferator-activated receptor alpha (Homo sapiens) (UniProt Q07869); assay: qHTS assay for small molecule agonists of the peroxisome proliferator-activated receptor alpha (PPARalpha) signaling pathway (AID 651778; active = well fitted curve in the direction sought with a large enough effect; an effect the other way counts as inactive or inconclusive); conditions: PathHunter PPARalpha complementation, chemiluminescence, 6 h; max response: stronger effect = higher value
Summary of the method: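 Cells plated at 2,000/well and held overnight at 37 C, 5% CO2, then compound added by pin tool for 6 hr; after PathHunter detection reagent and 60 min at room temperature, chemiluminescence from enzyme complementation was read.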

[14] = qHTS assay for small molecule agonists of the antioxidant response element (ARE) signaling pathway measured by Nrf2-dependant transcriptional activity (AID 720636; active = well fitted curve in the direction sought with a large enough effect in the repeat runs; an effect the other way counts as inactive or inconclusive;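 also: HepG2 cells with an ARE-driven luciferase reporter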)
Summary of the method: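 Nrf2-dependent transcription is measured in ARE-luc HepG2 cells: compound is applied for 16 hr at 37 C after a 6 hr attachment period, and luciferase activity is quantified by luminescence using ONE-Glo.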

[15] = qHTS assay for small molecule agonists of the antioxidant response element (ARE) signaling pathway measured by Nrf2-dependant transcriptional activity - cell viability counter screen (AID 720653; active = well fitted curve in the direction sought with a large enough effect in the repeat runs; an effect the other way counts as inactive or inconclusive); conditions: ARE-bla HepG2 viability, CellTiter-Glo ATP luminescence, 16 h; max response: stronger effect = lower value
Summary of the method: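 ARE-bla HepG2 cells (2,000/well) rested 5 hrs at 37C/5% CO2, then exposed to compounds in DMSO for 16 hrs. Viability was read in the same wells as intracellular ATP by luminescence, 30 min at room temperature after reagent addition.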

[16] = qHTS assay for cell viability of HEK293 cells (AID 743288; active = well fitted curve in the direction sought with a large enough effect; an effect the other way counts as inactive or inconclusive; also: nearly all actives have a fitted effect of over 50% in size); conditions: ATP luminescence (CellTiter-Glo), 18 h; max response: stronger effect = lower value
Summary of the method: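 Environmental chemicals tested in qHTS format against parental HEK293 cells; 18 h treatment, 37 C; read-out ATP luminescence (CellTiter-Glo), 30 min RT development.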

[17] = qHTS assay for cell viability of the p53RE-bla HCT-116 cell line (AID 743292; active = well fitted curve in the direction sought with a large enough effect; an effect the other way counts as inactive or inconclusive; also: nearly all actives have a fitted effect of over 55% in size)
Summary of the method: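 ATP-based luminescence, 16 h compound exposure at 37 C, p53RE-bla HCT-116 cells at 4,000/well.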

[18] = target: Nuclear receptor subfamily 1 group I member 2 (Rattus norvegicus) (UniProt Q9R1A7); assay: qHTS assay for small molecule activators of the rat pregnane X receptor (rPXR) signaling pathway (AID 651751; call rule not given here); conditions: rPXR reporter cells, luciferase (One-Glo), 24 h
[19] = target: Peroxisome proliferator-activated receptor gamma (Homo sapiens) (UniProt P37231); assay: qHTS assay for small molecule agonists of peroxisome proliferator-activated receptor gamma signaling (AID 588536; active = well fitted curve in the direction sought with a large enough effect in the signal ratio, with a control signal flat, not every such curve was filed as active; the % refers to the signal ratio)
Summary of the method: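 HEK293 UAS-bla reporter line, 1% charcoal/dextran FBS; titration, 16 h, 37 C; CCF4 loading 2 h RT; fluorescence 460/530 nm. Normalized to rosiglitazone 2 uM = 100%, DMSO = 0%.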

[20] = qHTS assay for small molecule activators of the human pregnane X receptor (PXR) signaling pathway (AID 720659; call rule not given here)

Retinoic acid receptor RXR-alpha (Homo sapiens), sequence (P19793 whole entry, looked up): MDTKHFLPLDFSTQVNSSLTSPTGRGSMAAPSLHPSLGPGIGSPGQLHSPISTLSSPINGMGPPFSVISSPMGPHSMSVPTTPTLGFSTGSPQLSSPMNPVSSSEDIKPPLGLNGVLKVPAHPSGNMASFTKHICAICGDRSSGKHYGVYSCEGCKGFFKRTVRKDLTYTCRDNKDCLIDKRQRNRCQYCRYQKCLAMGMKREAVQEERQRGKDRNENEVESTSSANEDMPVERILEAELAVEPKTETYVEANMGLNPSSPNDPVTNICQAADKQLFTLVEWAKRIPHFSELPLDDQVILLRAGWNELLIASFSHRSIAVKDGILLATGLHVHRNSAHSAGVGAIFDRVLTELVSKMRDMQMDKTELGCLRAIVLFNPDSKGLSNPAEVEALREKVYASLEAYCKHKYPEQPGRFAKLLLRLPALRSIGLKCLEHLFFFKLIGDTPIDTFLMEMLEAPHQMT
Peroxisome proliferator-activated receptor gamma (Homo sapiens), sequence (P37231 whole entry, looked up): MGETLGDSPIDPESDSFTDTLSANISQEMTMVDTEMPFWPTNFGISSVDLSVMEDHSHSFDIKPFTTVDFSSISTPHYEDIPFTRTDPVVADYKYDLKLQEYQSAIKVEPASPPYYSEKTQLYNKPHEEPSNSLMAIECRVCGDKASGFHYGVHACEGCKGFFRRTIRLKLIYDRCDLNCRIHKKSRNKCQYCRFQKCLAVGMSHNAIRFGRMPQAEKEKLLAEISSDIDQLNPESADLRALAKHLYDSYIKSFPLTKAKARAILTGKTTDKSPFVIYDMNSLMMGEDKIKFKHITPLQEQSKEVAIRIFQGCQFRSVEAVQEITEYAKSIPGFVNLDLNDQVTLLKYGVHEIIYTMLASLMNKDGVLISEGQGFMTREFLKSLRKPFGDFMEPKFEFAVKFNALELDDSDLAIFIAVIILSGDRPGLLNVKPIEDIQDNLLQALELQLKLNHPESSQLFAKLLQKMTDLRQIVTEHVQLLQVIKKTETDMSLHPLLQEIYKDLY
Nuclear receptor subfamily 1 group I member 2 (Rattus norvegicus), sequence (Q9R1A7 whole entry, looked up): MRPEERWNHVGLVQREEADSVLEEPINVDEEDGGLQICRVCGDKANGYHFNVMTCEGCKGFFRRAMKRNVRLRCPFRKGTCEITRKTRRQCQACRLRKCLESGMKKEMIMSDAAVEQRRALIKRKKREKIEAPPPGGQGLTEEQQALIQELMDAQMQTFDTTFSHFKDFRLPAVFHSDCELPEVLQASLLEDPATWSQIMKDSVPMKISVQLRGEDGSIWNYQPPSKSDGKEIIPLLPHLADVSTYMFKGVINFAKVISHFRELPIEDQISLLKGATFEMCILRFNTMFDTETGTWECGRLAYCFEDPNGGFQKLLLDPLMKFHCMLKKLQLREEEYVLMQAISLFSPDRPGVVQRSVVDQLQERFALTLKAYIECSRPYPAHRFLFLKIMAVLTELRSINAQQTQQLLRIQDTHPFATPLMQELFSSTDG
Thyroid hormone receptor beta (Homo sapiens), sequence (P10828 whole entry, looked up): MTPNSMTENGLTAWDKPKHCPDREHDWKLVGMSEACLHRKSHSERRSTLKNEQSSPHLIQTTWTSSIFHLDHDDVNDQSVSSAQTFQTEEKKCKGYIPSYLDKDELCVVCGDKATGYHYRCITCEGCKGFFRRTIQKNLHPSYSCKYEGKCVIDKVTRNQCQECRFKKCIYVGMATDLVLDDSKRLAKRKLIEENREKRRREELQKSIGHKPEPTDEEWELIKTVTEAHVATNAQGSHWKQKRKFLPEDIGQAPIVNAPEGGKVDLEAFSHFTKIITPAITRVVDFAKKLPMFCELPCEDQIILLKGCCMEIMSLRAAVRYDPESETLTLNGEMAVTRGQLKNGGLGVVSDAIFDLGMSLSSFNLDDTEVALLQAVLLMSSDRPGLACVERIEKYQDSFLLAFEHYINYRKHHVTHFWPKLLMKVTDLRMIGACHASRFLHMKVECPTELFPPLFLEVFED
Estrogen receptor (Homo sapiens), sequence (P03372 whole entry, looked up): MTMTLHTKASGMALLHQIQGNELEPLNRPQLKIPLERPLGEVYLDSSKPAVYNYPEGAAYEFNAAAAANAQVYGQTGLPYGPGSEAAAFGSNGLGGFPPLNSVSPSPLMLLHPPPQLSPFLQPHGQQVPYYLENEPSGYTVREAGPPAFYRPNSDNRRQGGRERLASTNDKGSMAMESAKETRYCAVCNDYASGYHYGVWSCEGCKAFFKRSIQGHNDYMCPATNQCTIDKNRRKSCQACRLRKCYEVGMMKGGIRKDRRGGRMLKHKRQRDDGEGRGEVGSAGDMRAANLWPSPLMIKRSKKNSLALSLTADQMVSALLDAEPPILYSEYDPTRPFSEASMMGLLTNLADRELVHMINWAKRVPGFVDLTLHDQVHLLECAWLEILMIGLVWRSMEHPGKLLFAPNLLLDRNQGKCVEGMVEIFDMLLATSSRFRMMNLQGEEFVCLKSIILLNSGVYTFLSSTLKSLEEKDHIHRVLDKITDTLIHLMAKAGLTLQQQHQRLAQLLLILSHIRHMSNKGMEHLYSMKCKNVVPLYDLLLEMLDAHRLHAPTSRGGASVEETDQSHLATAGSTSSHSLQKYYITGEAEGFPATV
Peroxisome proliferator-activated receptor alpha (Homo sapiens), sequence (Q07869 whole entry, looked up): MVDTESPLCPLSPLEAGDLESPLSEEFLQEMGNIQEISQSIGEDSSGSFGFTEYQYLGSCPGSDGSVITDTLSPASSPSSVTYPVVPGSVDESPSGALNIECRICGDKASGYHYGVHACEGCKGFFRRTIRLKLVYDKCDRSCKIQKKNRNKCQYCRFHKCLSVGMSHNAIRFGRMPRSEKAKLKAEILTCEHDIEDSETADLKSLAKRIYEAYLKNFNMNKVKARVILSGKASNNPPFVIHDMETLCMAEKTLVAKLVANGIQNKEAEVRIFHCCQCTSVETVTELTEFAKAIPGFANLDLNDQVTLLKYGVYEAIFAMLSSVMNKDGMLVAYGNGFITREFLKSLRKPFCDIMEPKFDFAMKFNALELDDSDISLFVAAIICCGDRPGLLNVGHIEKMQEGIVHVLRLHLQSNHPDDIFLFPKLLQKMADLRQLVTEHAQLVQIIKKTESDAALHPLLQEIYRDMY
Glucocorticoid receptor (Homo sapiens), sequence (P04150 whole entry, looked up): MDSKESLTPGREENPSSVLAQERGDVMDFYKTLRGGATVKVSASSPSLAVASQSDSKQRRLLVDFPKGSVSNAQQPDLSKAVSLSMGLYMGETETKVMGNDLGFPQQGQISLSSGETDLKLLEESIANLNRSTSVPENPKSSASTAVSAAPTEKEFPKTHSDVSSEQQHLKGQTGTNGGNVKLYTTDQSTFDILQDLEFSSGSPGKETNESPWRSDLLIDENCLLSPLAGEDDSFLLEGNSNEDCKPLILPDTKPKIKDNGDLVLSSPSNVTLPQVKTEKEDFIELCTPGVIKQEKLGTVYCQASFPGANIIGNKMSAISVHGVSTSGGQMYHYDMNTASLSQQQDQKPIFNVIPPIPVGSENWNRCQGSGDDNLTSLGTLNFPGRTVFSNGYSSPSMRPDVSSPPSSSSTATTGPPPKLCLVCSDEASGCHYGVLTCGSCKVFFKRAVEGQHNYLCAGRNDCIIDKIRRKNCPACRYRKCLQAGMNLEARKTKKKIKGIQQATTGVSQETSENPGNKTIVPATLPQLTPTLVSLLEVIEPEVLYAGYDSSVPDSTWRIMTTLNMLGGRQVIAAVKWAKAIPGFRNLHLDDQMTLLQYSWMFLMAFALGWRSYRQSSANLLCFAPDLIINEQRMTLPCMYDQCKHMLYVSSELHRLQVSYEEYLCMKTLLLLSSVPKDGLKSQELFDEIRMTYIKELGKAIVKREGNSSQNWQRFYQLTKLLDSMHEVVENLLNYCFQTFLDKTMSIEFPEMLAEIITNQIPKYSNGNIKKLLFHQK
Vitamin D3 receptor (Homo sapiens), sequence (P11473 whole entry, looked up): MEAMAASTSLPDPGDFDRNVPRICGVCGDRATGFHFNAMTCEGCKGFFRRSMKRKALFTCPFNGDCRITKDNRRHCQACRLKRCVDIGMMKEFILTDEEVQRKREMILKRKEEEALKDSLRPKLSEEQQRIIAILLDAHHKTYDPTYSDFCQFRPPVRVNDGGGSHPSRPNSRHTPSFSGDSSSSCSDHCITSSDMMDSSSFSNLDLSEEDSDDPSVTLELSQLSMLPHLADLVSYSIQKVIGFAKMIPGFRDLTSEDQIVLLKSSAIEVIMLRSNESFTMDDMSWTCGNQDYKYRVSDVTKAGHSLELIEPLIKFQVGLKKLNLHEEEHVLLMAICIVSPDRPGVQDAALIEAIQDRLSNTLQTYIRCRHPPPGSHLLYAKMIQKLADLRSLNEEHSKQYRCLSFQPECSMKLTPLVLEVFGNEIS

SMILES	Potency [1]	activation [2]	Potency [3]	Potency [4]	outcome [5]	max response [6]	Potency [7]	Potency [8]	max response [9]	max response [10]	activation [11]	activation [12]	max response [13]	Potency [14]	max response [15]	max response [16]	Potency [17]	max response [18]	outcome [19]	outcome [20]
CCCCOC(=O)[C@@H](C)Oc1ccc(Oc2ccc(C(F)(F)F)cn2)cc1	inactive	-9.59% (inactive)	inactive	inactive	inactive	-3.89% and -1%	inactive	inactive	-5.61% and -1.04%	9.28% (inactive) and -16% (inactive)	-0.296% (inactive) and -2.63% (inactive)	-0.836% (inactive) and 0.498% (inactive)	-0.0053% (inactive) and -0.638% (inactive)	inactive	-10.9% (inactive) and -13.9% (inactive)	-10% (inactive) and -13.5% (inactive)	inactive	-5.37% (inactive) and -2.58% (inactive)	–	–
CCCCOCC(C)O (stereo not drawn)	inactive	-3.25% (inactive)	inactive	–	inactive	-5.52%	inactive	inactive	12% and -0.638%	-37.2% (inactive) and 3.13% (inactive)	0.734% (inactive) and -0.5% (inactive)	–	0.397% (inactive) and 0.0173% (inactive)	inactive	-1.21% (inactive) and -1.7% (inactive)	–	inactive	5.94% (inactive) and 2.87% (inactive)	inactive	–
C=C[Si](C)(C)O[Si](C)(C)C=C	inactive	–	inactive	inactive	inactive	11.5%	inactive	inactive	-11.2%	-0.957% (inactive)	-0.794% (inactive)	-1.78% (inactive)	-1.71% (inactive)	inactive	-2.71% (inactive)	-5.1% (inactive)	inactive	0.719% (inactive)	inactive	inactive
O=C(OCCOCCOC(=O)c1ccccc1)c1ccccc1	inactive	-2.84% (inactive)	–	inactive	inactive	-16.7%	inactive	inactive	-7.11%	4.89% (inactive)	0.298% (inactive)	1.92% (inactive)	-0.375% (inactive)	inactive	-6.77% (inactive)	-9.08% (inactive)	inactive	2.6% (inactive)	inactive	inactive
Cc1ccc(S(=O)(=O)N=C=O)cc1	inactive	20.2% (inactive)	inactive	inactive	inactive	15.4%	inactive	inactive	-8.47%	12.7% (inactive)	-0.506% (inactive)	–	-0.858% (inactive)	–	-7.8% (inactive)	–	inactive	-1.2% (inactive)	inactive	inactive
CC(C)C(=O)OCC(C)(C)C(O)C(C)C (stereo not drawn)	inactive	-3.75% (inactive)	inactive	inactive	inactive	6.96%	inactive	inactive	-13.9%	-10.9% (inactive)	-1.26% (inactive)	-2.96% (inactive)	-0.497% (inactive)	inactive	-3.28% (inactive)	-9.28% (inactive)	inactive	-1.98% (inactive)	inactive	inactive
COCCO	inactive	2.41% (inactive) and 1.59% (inactive)	inactive	inactive	inactive	-5.91% and 1.76%	inactive	–	-8.45% and -6.73%	16.3% (inactive) and -4.97% (inactive)	–	-1.11% (inactive) and -0.165% (inactive)	-2.01% (inactive) and -0.724% (inactive)	inactive	-7.73% (inactive) and 3.37% (inactive)	-2.14% (inactive) and 3.11% (inactive)	inactive	–	inactive	–
CO[Si](OC)(OC)c1ccccc1	inactive	-5.49% (inactive)	inactive	inactive	inactive	-13.7%	inactive	inactive	-3.5%	-6.99% (inactive)	0.204% (inactive)	1.89% (inactive)	-1.36% (inactive)	inactive	-0.0462% (inactive)	-0.551% (inactive)	inactive	-6.78% (inactive)	inactive	inactive
CC(C)OB(OC(C)C)OC(C)C	inactive	–	inactive	inactive	inactive	-15.5%	inactive	–	-7.32%	0.387% (inactive)	1.02% (inactive)	9.09% (inactive)	-0.0686% (inactive)	inactive	-7.65% (inactive)	-7.12% (inactive)	inactive	0.348% (inactive)	inactive	inactive
CCCCN(CCCC)CCCCCCN(CCCC)CCCC	inactive	–	–	inactive	inactive	-14.8%	inactive	inactive	–	–	–	1.73% (inactive)	-0.567% (inactive)	inactive	–	-21.9% (inactive)	inactive	4.27% (inactive)	inactive	inactive
c1cc(-c2ccncc2)ccn1	inactive	-9.26% (inactive)	inactive	inactive	inactive	22%	inactive	inactive	17.1%	-37.6% (inactive)	-1.45% (inactive)	0.354% (inactive)	0.638% (inactive)	inactive	-5.96% (inactive)	-10.3% (inactive)	inactive	-2.25% (inactive)	inactive	inactive
CCO[Si](CCC#N)(OCC)OCC	inactive	2.23% (inactive)	inactive	–	–	-7.96%	inactive	inactive	-13.6%	-7.94% (inactive)	0.629% (inactive)	–	-0.819% (inactive)	inactive	-7.54% (inactive)	–	inactive	-1.9% (inactive)	inactive	inactive
